Here are results for three compounds from PubChem BioAssay (EPA / NIEHS).

Assay [1] is described as follows: ATG_E_Box_CIS: Attagene CIS-FACTORIAL HepG2 Assay for human Enhancer Box (E-box) (AID 2282936). The note with it: HepG2 E-box cis-reporter transcription, actives raise or lower the signal. Summed up:
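Cells: HepG2 (human liver), transient MRTU transfection. Exposure 24 h. RNA → oligo(dT) RT → PCR → 6-FAM label → HpaI → CE. Activity fitted both directions relative to DMSO.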

A short description of assay [2]: ATG_M_61_CIS: Attagene CIS-FACTORIAL HepG2 Assay for M61 Transcription Factor (Internal Marker) (AID 2282937). The note with it: HepG2 Attagene CIS-FACTORIAL M61 internal marker reporter; actives raise or lower the signal. Summed up: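 Human liver HepG2, transient MRTU transfection (cis promoter elements), 24 h compound. Total RNA → oligo(dT) RT → PCR → FAM label → HpaI → CE. Internal background marker; bidirectional fitting, DMSO = baseline.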

Assay [3] in a line: ATG_EGR_CIS: Attagene CIS-FACTORIAL HepG2 Assay for human Early Growth Response 1 (EGR1) (AID 2282938). The note with it: HepG2 Attagene CIS-FACTORIAL EGR reporter mRNA; actives raise or lower the signal. The gist of the method: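 Transient transfection of human HepG2 with multiple cis-regulated reporter units, chemical exposure 24 h, total RNA isolated. Reverse transcription, PCR, fluorescent labelling and capillary electrophoresis quantify reporter transcripts; activity fitted bidirectionally against DMSO.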

The nature of assay [4]: ATG_M_19_CIS: Attagene CIS-FACTORIAL HepG2 Assay for M19 Transcription Factor (Internal Marker) (AID 2282939). The note with it: HepG2 Attagene CIS-FACTORIAL M19 internal marker reporter; actives raise or lower the signal. Summed up:
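Following a 24 h exposure, RNA from transfected HepG2 cells was reverse-transcribed, PCR-amplified with reporter-specific primers, end-labelled with 6-FAM and HpaI-digested before capillary separation. Values represent gain or loss versus DMSO.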

Assay [5] in a line: ATG_Ets_CIS: Attagene CIS-FACTORIAL HepG2 Assay for human Erythroblast Transformation Specific (ETS) (AID 2282941). The note with it: HepG2 ETS cis-reporter transcription, actives raise or lower the signal. Summed up:
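HepG2 cells transfected with multiple cis-regulated reporter units measuring endogenous ETS-driven transcription, 24 h after dosing. Reporter mRNA quantified by RT-PCR with capillary electrophoresis; bidirectional fit relative to DMSO.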

In assay [6] the target is Hepatocyte nuclear factor 3-beta (Homo sapiens) (UniProt Q9Y261). Description: ATG_FoxA2_CIS: Attagene CIS-FACTORIAL HepG2 Assay for human Forkhead box A2 (FOXA2) (AID 2282942). To be noted: HepG2 cis-reporter transcription factor activity, 24 h; actives raise or lower the signal. Summed up:
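Transient MRTU transfection of HepG2 liver cells; 24 h treatment; total RNA → oligo(dT) RT → PCR → FAM primer extension → HpaI cut → CE. Bidirectional fit vs DMSO.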

Assay [7] is described as follows: ATG_FoxO_CIS: Attagene CIS-FACTORIAL HepG2 Assay for human Forkhead box O (FoxO) (AID 2282943). The note with it: HepG2 Attagene cis-reporter, FoxO element, mRNA; actives raise or lower the signal. The gist of the method: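 HepG2, transient MRTU transfection (cis element, endogenous TFs). Dose 24 h. TriZol RNA → oligo(dT) RT → PCR → 6-FAM primer extension → HpaI cut → CE. Gain/loss vs DMSO.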

Assay [8] in a line: ATG_GATA_CIS: Attagene CIS-FACTORIAL HepG2 Assay for human GATA Binding Protein (AID 2282944). The note with it: HepG2 GATA cis-element reporter, Attagene multiplex mRNA; actives raise or lower the signal. The gist of the method: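 DMSO serves as negative control and baseline for bidirectional fitting of reporter mRNA changes. HepG2 cells bearing transiently transfected cis-promoter reporters were exposed 24 h; transcripts detected via RT-PCR and capillary electrophoresis.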

Assay [9] in a line: ATG_GLI_CIS: Attagene CIS-FACTORIAL HepG2 Assay for human Zinc Finger Protein GLI1 (AID 2282945). To be noted: HepG2, Attagene cis-factorial reporter mRNA, GLI element; actives raise or lower the signal. The gist of the method:
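Bidirectional curve fits relative to DMSO, using reporter mRNA levels from RT-PCR plus capillary electrophoresis. Cells were HepG2 transiently carrying cis-regulated reporter constructs, harvested 24 h after dosing.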

Assay [10] deals with Bile acid receptor (Homo sapiens) (UniProt Q96RI1). Description: ATG_IR1_CIS: Attagene CIS-FACTORIAL HepG2 Assay for human Nuclear Receptor Subfamily 1 Group H Member 4 (NR1H4), IR1 submotif (AID 2282946). The note with it: IR1 reporter transcription, actives raise or lower the signal. The gist of the method: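 Cells (human HepG2) carry transiently transfected cis-promoter reporter transcription units. Compounds are incubated 24 h, total RNA is reverse-transcribed and amplified, and labelled fragments are resolved by capillary electrophoresis. Curves use DMSO as baseline.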
Chain of Bile acid receptor (Homo sapiens) (Q96RI1 whole entry, looked up, the tested form may be a part): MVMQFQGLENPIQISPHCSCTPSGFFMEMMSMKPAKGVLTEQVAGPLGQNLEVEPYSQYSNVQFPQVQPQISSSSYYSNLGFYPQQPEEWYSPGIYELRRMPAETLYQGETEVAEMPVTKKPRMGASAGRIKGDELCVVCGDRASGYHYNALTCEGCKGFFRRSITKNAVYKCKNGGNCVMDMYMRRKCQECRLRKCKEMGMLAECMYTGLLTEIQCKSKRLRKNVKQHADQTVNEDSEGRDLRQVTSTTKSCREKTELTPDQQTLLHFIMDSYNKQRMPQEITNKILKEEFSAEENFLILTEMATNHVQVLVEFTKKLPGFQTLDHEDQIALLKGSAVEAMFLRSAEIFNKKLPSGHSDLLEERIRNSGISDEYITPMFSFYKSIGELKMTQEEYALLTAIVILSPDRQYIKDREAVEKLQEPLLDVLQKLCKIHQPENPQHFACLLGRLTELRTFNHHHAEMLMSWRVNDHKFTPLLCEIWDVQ

Assay [11] can be described thus: ATG_ISRE_CIS: Attagene CIS-FACTORIAL HepG2 Assay for human Interferon Regulatory Factor 1 (IRF1) binding to an Interferon-Stimulated Response Element (ISRE) (AID 2282948). To be noted: HepG2 ISRE cis-reporter (Attagene), mRNA transcription readout; actives raise or lower the signal. Summed up:
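Transiently transfected HepG2 cells carrying cis-element reporter units, dosed 24 hours. Reporter mRNA quantified by RT-PCR, fluorescent primer extension, HpaI digestion and capillary electrophoresis. Bidirectional fitting relative to DMSO.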

The nature of assay [12]: ATG_M_32_CIS: Attagene CIS-FACTORIAL HepG2 Assay for M32 Transcription Factor (Internal Marker) (AID 2282949).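 Also: background control marker of the multiplexed CIS panel rather than a real target.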 To be noted: HepG2 Attagene cis-factorial M32 reporter, mRNA; actives raise or lower the signal. The gist of the method:
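HepG2 cells transiently transfected with multiplexed cis-regulated reporter units, dosed 24 h. Reporter mRNA quantified by RT-PCR, 6-FAM labelling, HpaI digestion and capillary electrophoresis; bidirectional fit vs DMSO.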

Assay [13] can be described thus: ATG_M_06_CIS: Attagene CIS-FACTORIAL HepG2 Assay for M06 Transcription Factor (Internal Marker) (AID 2282950). The note with it: HepG2 Attagene CIS-FACTORIAL M06 internal marker reporter; actives raise or lower the signal. The gist of the method:
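Fluorescence-labelled RT-PCR products from cis-promoter reporter units, cut with HpaI and resolved by capillary electrophoresis, give the signal. Cells are human HepG2, dosed for 24 h. Serves as background control, fitted relative to DMSO.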

Assay [14] addresses Hypoxia-inducible factor 1-alpha (Homo sapiens) (UniProt Q16665). Kind of assay: ATG_HIF1a_CIS: Attagene CIS-FACTORIAL HepG2 Assay for human Hypoxia Inducible Factor 1 (HIF1A) (AID 2282951). To be noted: HepG2 Attagene cis-factorial HIF1a reporter transcription; actives raise or lower the signal. The gist of the method:
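Transient MRTU transfection of human HepG2 liver cells, 24 h compound treatment, then total RNA isolation, oligo(dT) reverse transcription, PCR amplification, fluorescent labelling and capillary electrophoresis of reporter fragments. Gain or loss relative to DMSO.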

Assay [15] deals with Hepatocyte nuclear factor 6 (Homo sapiens) (UniProt Q9UBC0). Description: ATG_HNF6_CIS: Attagene CIS-FACTORIAL HepG2 Assay for human Hepatocyte Nuclear Factor 6 (HNF6) (AID 2282952). To be noted: HepG2 Attagene cis-factorial HNF6 reporter transcription; actives raise or lower the signal. The gist of the method:
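HepG2 cells transiently transfected with cis-element-driven multiplexed reporter units measuring endogenous transcription factor activity. After 24 h exposure, reporter mRNA quantified by RT-PCR, FAM-labelled fragments and capillary electrophoresis; bidirectional fitting versus DMSO.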

Assay [16] concerns the target Heat shock factor protein 1 (Homo sapiens) (UniProt Q00613). Description: ATG_HSE_CIS: Attagene CIS-FACTORIAL HepG2 Assay for human Heat Shock Transcription Factor 1 (HSE) (AID 2282953). The note with it: HepG2 HSE cis-reporter, Attagene RNA transcription; actives raise or lower the signal. Summed up:
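After a 24 h incubation with test chemical, transfected HepG2 cells were harvested for RNA; reporter transcripts were measured by RT-PCR and capillary electrophoresis. Values reflect gain or loss of signal relative to DMSO.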

Assay [17] is described as follows: ATG_MRE_CIS: Attagene CIS-FACTORIAL HepG2 Assay for human Metal Responsive Element (MRE) (AID 2282954). The note with it: HepG2 MRE cis-reporter transcription, Attagene multiplex; actives raise or lower the signal. The gist of the method:
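Transient MRTU transfection of HepG2 (FuGene 6); 24 h dosing; total RNA → oligo(dT) RT, PCR, 6-FAM primer extension, HpaI cut, CE. Bidirectional fit vs DMSO.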

Assay [18] is described as follows: ATG_PBREM_CIS: Attagene CIS-FACTORIAL HepG2 Assay for human Phenobarbital-responsive Enhancer Module (PBREM) (AID 2282955). The note with it: HepG2 PBREM cis-reporter, Attagene multiplexed transcription; actives raise or lower the signal. Summed up:
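Endogenous transcription factors in human liver HepG2 cells drive a PBREM cis-element reporter, whose transcript level after 24 h treatment is quantified by RT-PCR with capillary electrophoresis; activity fitted in both directions against DMSO.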

Assay [19] addresses Paired box protein Pax-6 (Homo sapiens) (UniProt P26367). Kind of assay: ATG_Pax6_CIS: Attagene CIS-FACTORIAL HepG2 Assay for human Paired Box 6 (PAX6) (AID 2282956). To be noted: HepG2 CIS-FACTORIAL PAX6 reporter transcription, RNA readout; actives raise or lower the signal. Summed up: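 HepG2 cells transiently transfected with cis-promoter-driven multiplexed reporter units sensing endogenous transcription factor activity; 24 h chemical exposure. Reporter mRNA quantified by RT-PCR, 6-FAM labelling, HpaI digestion and capillary electrophoresis; bidirectional fit versus DMSO baseline.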

The nature of assay [20]: ATG_GRE_CIS: Attagene CIS-FACTORIAL HepG2 Assay for human Glucocorticoid Response Elements (GRE) (AID 2282947). The note with it: HepG2 GRE cis-reporter, Attagene multiplex mRNA; actives raise or lower the signal. Summed up:
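Transient MRTU transfection of human HepG2 liver cells; cis-regulated reporters report endogenous factors. 24 h dosing → RNA isolation → RT-PCR → 6-FAM primer extension → HpaI cut → CE fragment analysis. Bidirectional fit, DMSO negative control.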

Molecules are shown by their SMILES. Active and inactive are the calls of the source. The calls were made as follows: active = hit-call score of the fitted dose curve at least 0.9, where 1 is the maximum; inactive = score below 0.9.

Chain of Hypoxia-inducible factor 1-alpha (Homo sapiens) (Q16665 whole entry, looked up, the tested form may be a part): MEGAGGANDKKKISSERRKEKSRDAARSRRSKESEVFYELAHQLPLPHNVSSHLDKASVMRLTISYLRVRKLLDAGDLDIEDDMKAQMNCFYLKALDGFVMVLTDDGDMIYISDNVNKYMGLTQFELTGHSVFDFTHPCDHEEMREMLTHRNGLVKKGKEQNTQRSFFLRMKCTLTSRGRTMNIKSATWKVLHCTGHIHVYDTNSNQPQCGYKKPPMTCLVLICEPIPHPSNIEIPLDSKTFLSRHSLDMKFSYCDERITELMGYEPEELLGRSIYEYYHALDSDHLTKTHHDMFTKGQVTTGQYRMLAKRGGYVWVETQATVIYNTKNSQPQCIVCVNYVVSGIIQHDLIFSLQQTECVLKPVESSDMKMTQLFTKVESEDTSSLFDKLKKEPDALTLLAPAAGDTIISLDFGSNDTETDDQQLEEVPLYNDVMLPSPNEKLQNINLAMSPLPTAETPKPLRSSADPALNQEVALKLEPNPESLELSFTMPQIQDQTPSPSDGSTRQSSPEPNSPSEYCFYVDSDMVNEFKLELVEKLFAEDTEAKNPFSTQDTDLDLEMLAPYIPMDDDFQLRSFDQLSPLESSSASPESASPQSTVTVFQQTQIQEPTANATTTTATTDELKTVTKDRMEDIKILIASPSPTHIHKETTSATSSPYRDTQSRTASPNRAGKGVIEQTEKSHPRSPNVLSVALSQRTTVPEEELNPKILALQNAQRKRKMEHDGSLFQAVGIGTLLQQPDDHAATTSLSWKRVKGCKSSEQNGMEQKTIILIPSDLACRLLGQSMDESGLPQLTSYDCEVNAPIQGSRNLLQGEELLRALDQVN
Chain of Hepatocyte nuclear factor 3-beta (Homo sapiens) (Q9Y261 whole entry, looked up): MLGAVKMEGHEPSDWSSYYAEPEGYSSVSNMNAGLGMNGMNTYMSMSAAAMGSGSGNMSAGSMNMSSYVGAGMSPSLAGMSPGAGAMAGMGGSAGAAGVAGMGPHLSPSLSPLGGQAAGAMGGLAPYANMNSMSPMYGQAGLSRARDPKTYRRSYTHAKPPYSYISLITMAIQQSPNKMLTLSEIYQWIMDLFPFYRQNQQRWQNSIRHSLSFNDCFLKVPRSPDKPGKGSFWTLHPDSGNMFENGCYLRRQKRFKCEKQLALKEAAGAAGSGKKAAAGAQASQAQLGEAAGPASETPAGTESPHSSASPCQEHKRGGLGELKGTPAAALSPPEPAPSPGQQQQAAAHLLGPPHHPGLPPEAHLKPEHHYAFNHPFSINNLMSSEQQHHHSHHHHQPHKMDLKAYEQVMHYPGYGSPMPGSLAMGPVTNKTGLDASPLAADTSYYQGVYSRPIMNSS
Chain of Hepatocyte nuclear factor 6 (Homo sapiens) (Q9UBC0 whole entry, looked up, the tested form may be a part): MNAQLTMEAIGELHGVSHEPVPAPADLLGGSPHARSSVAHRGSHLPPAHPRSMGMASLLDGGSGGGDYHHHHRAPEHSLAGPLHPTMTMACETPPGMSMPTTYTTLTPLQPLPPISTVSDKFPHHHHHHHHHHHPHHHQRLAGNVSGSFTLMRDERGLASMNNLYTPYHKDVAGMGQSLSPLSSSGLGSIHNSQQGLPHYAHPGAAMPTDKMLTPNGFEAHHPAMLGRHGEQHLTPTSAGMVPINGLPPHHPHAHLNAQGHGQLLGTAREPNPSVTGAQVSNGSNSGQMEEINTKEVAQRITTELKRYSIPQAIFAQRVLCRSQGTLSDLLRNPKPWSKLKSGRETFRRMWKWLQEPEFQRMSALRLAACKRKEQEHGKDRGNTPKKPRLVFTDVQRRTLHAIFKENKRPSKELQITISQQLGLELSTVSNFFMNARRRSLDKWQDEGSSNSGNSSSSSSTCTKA
Chain of Heat shock factor protein 1 (Homo sapiens) (Q00613 whole entry, looked up): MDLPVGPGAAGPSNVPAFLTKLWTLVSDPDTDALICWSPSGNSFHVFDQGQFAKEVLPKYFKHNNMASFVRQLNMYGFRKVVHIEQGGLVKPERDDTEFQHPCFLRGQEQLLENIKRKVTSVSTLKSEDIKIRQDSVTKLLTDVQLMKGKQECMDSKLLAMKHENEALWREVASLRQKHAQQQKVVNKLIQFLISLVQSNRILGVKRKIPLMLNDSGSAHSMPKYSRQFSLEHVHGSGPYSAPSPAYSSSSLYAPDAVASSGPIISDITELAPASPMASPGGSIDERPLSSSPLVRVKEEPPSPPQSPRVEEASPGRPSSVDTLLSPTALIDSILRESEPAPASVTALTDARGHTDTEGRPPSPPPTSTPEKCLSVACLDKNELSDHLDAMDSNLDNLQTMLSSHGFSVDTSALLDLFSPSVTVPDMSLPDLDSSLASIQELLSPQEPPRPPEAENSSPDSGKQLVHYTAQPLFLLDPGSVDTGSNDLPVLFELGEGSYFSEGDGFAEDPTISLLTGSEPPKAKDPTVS
Chain of Paired box protein Pax-6 (Homo sapiens) (P26367 whole entry, looked up): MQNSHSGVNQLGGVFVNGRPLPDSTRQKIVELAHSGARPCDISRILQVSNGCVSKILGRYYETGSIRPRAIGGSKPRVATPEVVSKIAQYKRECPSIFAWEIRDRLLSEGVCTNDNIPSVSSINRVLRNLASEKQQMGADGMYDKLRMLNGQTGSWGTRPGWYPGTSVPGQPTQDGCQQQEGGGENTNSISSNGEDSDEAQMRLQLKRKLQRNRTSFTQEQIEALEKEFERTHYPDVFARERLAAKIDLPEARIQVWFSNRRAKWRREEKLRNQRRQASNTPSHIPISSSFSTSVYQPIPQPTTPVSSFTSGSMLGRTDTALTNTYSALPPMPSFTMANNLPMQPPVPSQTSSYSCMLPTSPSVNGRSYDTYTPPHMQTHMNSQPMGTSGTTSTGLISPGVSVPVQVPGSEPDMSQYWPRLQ

Consider `CCN(Cc1c(F)cccc1Cl)c1c([N+](=O)[O-])cc(C(F)(F)F)cc1[N+](=O)[O-]`, for which the result in assay [1], in [2], in assay [3], in assay [4], in [5] and in assay [6] was inactive. Besides, the compound was classed as inactive in assay [7], in assay [8], in [9], in assay [10], in [11] and in [12]. For the same compound, the compound was called inactive in assay [13], in [14], in assay [15], in [16] and in assay [17]. The AC50 – broadly, the concentration giving half of the maximal activity seen – in [18] was 7.72 µM (active).

As to `O=C(O)C1(C(=O)Nc2ccc(Cl)cc2Cl)CC1`, the outcome in [1], in [2], in assay [3], in assay [4], in assay [5] and in assay [6] was inactive. Moreover, the result in assay [7], in [8], in assay [9], in [10], in [11] and in assay [12] was inactive. For the same compound, the call in [13], in assay [14], in assay [15], in assay [16], in assay [17] and in assay [19] was inactive.

On to `CCCCC(CC)COC(=O)c1ccccc1C(=O)O` (stereo not drawn), for which the outcome in assay [1], in assay [2], in assay [3], in assay [4], in [5] and in assay [6] was inactive. In addition, the compound was classed as inactive in assay [7], in [8], in assay [9], in assay [20], in assay [11] and in [12]. Further, the result in assay [13], in assay [14], in assay [15], in [17] and in assay [18] was inactive.
